What all share (assay): log2 fold change, soluble protein after heating vs DMSO (PISA); higher = thermal stabilisation; K562 cells, 10 uM, 30 min; active = over 0.2 and 3.5 SD of the protein, either way, in both replicates (recomputed)
Compound in test [1]: C1=CC=C(C=C1)[C@H](COC2=CC3=C(C=C2)NC(=O)N3)NC(=O)C4=CC=CN(C4=O)CC5=CC(=C(C=C5)F)F
In a few lines: (§1)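 K562 cells at 2×10^6 cells/mL were treated for 30 min with 10 μM compound, and aliquots were heated for 3 min over 48°C-58°C before pooling. Extraction used PBS with 0.5% NP-40 at 4°C, and soluble protein was the supernatant after 21,000xg for 90 min, measured by TMTpro 16plex LC-MS/MS with channel sums equalised. Thermal stability values, relative to control samples and from duplicates, are log2 fold changes.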

Compound in test [2]: CC1=C(SC2=C1C(=N[C@H](C3=NN=C(N32)C)CC(=O)N)C4=CC=C(C=C4)Cl)C
Summed up: as §1

Compound in test [3]: CC1=C2C(=CC=C1)N=C(N(C2=O)C3=CC=CC=C3C)CN4C=NC5=C(N=CN=C54)N
In a few lines: as §1

Compound in test [4]: Cc1sc2c(c1C)C(c1ccc(Cl)cc1)=N[C@@H](CC(=O)OC(C)(C)C)c1nnc(C)n1-2
In a few lines:
as §1

Compound in test [5]: c1ccc([C@@H]2C[C@H]2NC2CCNCC2)cc1
Summed up: as §1

Targets with a hit are over-represented here; the source holds about 7,900 in all. About 0.6% of all pairs of compound and target were hits. A number with no mark means an inactive call.

This note sets out measurements from the supplement of paper PMC10849652.

Chain of UniProt P11142 (P11142 whole entry, looked up): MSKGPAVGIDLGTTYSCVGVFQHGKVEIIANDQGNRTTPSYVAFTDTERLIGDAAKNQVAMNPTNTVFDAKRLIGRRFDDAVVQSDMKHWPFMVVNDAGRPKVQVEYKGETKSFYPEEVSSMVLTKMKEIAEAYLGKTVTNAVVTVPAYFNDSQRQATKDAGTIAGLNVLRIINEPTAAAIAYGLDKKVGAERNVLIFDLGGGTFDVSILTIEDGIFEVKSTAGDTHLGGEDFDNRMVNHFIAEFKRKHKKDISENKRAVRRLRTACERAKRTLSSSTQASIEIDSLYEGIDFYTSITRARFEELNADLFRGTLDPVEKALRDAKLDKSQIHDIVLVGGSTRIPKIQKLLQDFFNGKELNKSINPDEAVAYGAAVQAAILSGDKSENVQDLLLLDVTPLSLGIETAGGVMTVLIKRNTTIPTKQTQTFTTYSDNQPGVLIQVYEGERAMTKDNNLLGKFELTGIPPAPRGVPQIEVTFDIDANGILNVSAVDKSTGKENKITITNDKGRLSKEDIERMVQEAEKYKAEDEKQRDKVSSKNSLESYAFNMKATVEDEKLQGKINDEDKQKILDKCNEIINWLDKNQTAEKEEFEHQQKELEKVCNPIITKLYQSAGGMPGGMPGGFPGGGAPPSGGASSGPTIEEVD
Chain of UniProt Q14527 (Q14527 whole entry, looked up): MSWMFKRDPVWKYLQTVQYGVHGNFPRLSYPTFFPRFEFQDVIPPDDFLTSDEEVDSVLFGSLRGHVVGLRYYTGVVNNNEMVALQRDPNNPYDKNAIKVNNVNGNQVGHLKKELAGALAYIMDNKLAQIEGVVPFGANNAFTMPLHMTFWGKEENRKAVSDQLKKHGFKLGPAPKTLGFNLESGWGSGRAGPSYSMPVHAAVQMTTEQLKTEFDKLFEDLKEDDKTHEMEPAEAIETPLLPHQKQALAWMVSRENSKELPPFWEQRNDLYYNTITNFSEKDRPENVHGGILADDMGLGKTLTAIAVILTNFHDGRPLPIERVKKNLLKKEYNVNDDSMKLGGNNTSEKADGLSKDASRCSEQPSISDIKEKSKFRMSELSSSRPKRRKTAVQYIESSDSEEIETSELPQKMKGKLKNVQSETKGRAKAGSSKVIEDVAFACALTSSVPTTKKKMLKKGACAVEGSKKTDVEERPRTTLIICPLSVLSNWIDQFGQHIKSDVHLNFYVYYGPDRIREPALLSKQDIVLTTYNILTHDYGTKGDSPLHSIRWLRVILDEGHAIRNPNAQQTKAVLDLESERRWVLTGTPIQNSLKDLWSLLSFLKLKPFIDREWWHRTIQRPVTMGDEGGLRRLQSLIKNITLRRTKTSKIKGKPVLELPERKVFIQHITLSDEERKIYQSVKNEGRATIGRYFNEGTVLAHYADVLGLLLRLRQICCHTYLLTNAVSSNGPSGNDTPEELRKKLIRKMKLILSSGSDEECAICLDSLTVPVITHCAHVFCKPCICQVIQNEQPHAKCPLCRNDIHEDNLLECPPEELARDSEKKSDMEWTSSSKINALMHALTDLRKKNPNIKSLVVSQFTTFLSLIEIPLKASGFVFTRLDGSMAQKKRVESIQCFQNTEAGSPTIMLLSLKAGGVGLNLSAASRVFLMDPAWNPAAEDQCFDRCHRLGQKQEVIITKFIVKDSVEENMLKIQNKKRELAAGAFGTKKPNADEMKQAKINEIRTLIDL
Chain of UniProt Q9BUP3 (Q9BUP3 whole entry, looked up): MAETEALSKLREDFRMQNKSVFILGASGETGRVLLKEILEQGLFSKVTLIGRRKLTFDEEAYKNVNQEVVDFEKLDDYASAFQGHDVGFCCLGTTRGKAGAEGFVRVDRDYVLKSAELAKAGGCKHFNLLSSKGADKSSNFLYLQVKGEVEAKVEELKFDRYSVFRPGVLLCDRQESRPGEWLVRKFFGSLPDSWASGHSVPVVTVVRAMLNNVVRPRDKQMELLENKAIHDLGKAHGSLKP
Chain of UniProt Q9Y3D6 (Q9Y3D6 whole entry, looked up): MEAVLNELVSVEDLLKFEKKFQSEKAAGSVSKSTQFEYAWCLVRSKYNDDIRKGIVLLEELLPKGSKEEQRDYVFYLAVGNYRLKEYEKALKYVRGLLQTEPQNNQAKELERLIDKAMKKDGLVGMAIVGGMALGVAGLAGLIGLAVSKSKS
Chain of UniProt Q9H6D7 (Q9H6D7 whole entry, looked up): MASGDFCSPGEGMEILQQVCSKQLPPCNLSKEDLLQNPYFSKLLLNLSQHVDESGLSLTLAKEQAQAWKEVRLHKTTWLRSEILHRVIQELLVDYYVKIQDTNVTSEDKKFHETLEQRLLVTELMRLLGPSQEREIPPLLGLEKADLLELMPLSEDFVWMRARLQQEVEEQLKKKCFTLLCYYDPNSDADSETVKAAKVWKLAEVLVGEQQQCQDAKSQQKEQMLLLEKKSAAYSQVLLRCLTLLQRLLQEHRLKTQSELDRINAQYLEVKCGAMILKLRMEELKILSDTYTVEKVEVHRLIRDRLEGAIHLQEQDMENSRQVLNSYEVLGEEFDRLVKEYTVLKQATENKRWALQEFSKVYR
Chain of UniProt P37268 (P37268 whole entry, looked up): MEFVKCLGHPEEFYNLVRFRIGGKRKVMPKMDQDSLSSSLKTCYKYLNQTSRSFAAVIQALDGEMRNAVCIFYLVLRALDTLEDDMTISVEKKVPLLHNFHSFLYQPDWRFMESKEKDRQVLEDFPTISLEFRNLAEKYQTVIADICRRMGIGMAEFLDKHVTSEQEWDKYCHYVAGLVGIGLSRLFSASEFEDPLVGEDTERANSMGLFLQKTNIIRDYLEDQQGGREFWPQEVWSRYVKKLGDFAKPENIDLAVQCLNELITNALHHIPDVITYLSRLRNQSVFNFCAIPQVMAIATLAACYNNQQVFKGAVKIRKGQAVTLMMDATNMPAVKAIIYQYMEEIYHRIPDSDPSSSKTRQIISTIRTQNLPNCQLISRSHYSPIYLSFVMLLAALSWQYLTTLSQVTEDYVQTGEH
Chain of UniProt P22087 (P22087 whole entry, looked up): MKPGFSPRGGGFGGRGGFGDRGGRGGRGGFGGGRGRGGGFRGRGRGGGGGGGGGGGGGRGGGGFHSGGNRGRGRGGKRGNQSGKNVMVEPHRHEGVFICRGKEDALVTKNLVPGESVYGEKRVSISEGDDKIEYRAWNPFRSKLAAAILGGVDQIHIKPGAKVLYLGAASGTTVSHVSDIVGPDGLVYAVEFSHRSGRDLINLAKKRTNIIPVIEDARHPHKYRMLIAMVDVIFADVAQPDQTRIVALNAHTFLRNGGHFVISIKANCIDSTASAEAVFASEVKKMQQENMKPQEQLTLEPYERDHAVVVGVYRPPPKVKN
Chain of UniProt P49841 (P49841 whole entry, looked up): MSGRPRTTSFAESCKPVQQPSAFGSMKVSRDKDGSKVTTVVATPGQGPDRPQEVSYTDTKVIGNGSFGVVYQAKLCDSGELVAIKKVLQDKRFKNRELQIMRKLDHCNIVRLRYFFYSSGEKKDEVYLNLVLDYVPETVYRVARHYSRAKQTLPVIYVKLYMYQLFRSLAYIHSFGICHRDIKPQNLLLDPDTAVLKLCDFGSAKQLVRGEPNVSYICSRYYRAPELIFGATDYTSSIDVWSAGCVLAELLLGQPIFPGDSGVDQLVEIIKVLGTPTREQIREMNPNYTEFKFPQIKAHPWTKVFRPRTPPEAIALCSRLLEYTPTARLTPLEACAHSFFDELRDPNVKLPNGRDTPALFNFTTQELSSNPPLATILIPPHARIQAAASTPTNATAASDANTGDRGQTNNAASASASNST

As for HLTF (UniProt Q14527), the log2 fold change was 0.003 in test [1]; 0.012 in test [2]; 0.062 in test [3]; 0 in test [4]; -0.001 in test [5].

With FAT1 (UniProt Q14517), the log2 fold change is -0.059 in test [1]; -0.038 in test [2]; 0.126 in test [3]; -0.071 in test [4]; 0.155 in test [5].

Take FDFT1 (UniProt P37268): the log2 fold change in test [1] is -0.064; in test [2] it was 0.319 (active); in test [3], 0.089; in test [4], 0.109; in test [5], -0.021.

In the case of GSK3B isoform 2 (UniProt P49841), the log2 fold change in test [1] is 0; in test [2] it was 0.083; in test [3], 0.026; in test [4], -0.016; in test [5] it was -0.008.

With HAUS4 (UniProt Q9H6D7), the log2 fold change is 0.094 in test [1]; -0.066 in test [2]; 0.077 in test [3]; -0.021 in test [4]; -0.002 in test [5].

For the target HSPA8 (UniProt P11142), the log2 fold change in test [1] is -0.019; in test [2], -0.032; in test [3], -0.02; in test [4], 0.005; in test [5], -0.008.

As for FIS1 (UniProt Q9Y3D6), the log2 fold change in test [1] is 0.047; in test [2] it was 0.021; in test [3] it was 0.035; in test [4] it was -0.081; in test [5], -0.011.

Consider HTATIP2 isoform 3 (UniProt Q9BUP3), for which the log2 fold change in test [1] was 0.063; in test [2], 0.031; in test [3] it was 0.059; in test [4], 0.028; in test [5], -0.03.

Regarding FBL (UniProt P22087), the log2 fold change in test [1] is 0.095; in test [2], -0.267; in test [3], -0.126; in test [4], 0.18; in test [5], 0.074.
